According to PubChem BioAssay (NCI):
About 83,000 compounds went through this panel and 20% of them were active in at least one assay; those are over-represented in the sample as a whole.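 For each line, cells grew in 96-well plates with the test compound present at a single concentration for 48 hours.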 The source made the active and inactive calls. Rule for the calls: active = growth percent below 10; inactive = the rest.

Assays:
Test in all cases: NCI-60 one-dose screen, 48 h (100 = growth as untreated, 0 = no growth, -100 = all killed)
Details in all cases: 10 µM unless noted
NCI-H23 lung = tested on: NCI-H23 lung
NCI-H226 lung = tested on: NCI-H226 lung
NCI-H322M lung = tested on: NCI-H322M lung
HOP-62 NSCLC = tested on: HOP-62 NSCLC
NCI-H460 lung = tested on: NCI-H460 lung
HOP-92 NSCLC = tested on: HOP-92 NSCLC
NCI-H522 lung = tested on: NCI-H522 lung
A549/ATCC NSCLC = tested on: A549/ATCC NSCLC
786-0 renal = tested on: 786-0 renal
COLO 205 colon = tested on: COLO 205 colon
DU-145 prostate = tested on: DU-145 prostate
K-562 leukemia = tested on: K-562 leukemia
MALME-3M melanoma = tested on: MALME-3M melanoma
MDA-MB-231 breast = tested on: MDA-MB-231 breast
RXF 393 renal = tested on: RXF 393 renal
SF-268 CNS = tested on: SF-268 CNS
SF-295 CNS = tested on: SF-295 CNS
SF-539 CNS = tested on: SF-539 CNS
UACC-257 melanoma = tested on: UACC-257 melanoma
M14 melanoma = tested on: M14 melanoma

Measured: growth

CC(C)C[C@@H](NC(=O)[C@@H](Cc1ccccc1)NC(=O)c1cnccn1)B1Oc2ccc(C[C@H](NC(=O)[C@H](Cc3ccc4c(c3)OB([C@@H](CC(C)C)NC(=O)[C@@H](Cc3ccccc3)NC(=O)c3cnccn3)O4)NC(=O)[C@@H](N)CC3CCC4OB([C@@H](CC(C)C)NC(=O)[C@@H](CC5CCCCC5)NC(=O)C5CNCCN5)OC4C3)C(=O)NCCCC[C@@H]3NC(=O)[C@@H](Cc4ccccc4)NC(=O)[C@H](CC(=O)O)NC(=O)CNC(=O)[C@H](CCCNC(=N)N)NC3=O)cc2O1 (stereo not given in full)
active: NCI-H23 lung -41.3% | NCI-H226 lung -50.2% | NCI-H322M lung -8.33% | HOP-62 NSCLC -43.2% | NCI-H460 lung -54.8% | HOP-92 NSCLC -74.1% | NCI-H522 lung -43.4% | A549/ATCC NSCLC -49.5% | 786-0 renal -12.6% | COLO 205 colon -72.6% | DU-145 prostate -44.8% | K-562 leukemia -0.546% | MALME-3M melanoma -20.3% | MDA-MB-231 breast -7.69% | RXF 393 renal -89.2% | SF-268 CNS -52.7% | SF-295 CNS -68.6% | SF-539 CNS -37.6% | UACC-257 melanoma -11.7% | M14 melanoma 0.189%

COc1ccc(C(=O)COc2cccc(/C=C3\CSc4ccccc4C3=O)c2)cc1
active: NCI-H522 lung -63.1% | K-562 leukemia -73.4% | MALME-3M melanoma -67.2% | RXF 393 renal -39.6% | UACC-257 melanoma -35.8% | M14 melanoma -26.3%
inactive: NCI-H23 lung 12.9% | NCI-H226 lung 79.9% | NCI-H322M lung 62.4% | HOP-62 NSCLC 86.9% | NCI-H460 lung 72.6% | HOP-92 NSCLC 60.4% | A549/ATCC NSCLC 87.4% | 786-0 renal 80.2% | COLO 205 colon 105% | DU-145 prostate 102% | MDA-MB-231 breast 76.6% | SF-268 CNS 51.7% | SF-295 CNS 38% | SF-539 CNS 62.5%

O=C1NC(=Nc2ccc(O)cc2)S/C1=C\c1cccc(Cl)c1
inactive: NCI-H23 lung 88.2% | NCI-H226 lung 102% | NCI-H322M lung 83.7% | HOP-62 NSCLC 76.1% | NCI-H460 lung 86.3% | HOP-92 NSCLC 72.5% | NCI-H522 lung 76.3% | A549/ATCC NSCLC 54.9% | 786-0 renal 67.1% | COLO 205 colon 102% | DU-145 prostate 84.5% | K-562 leukemia 21.9% | MALME-3M melanoma 88.7% | MDA-MB-231 breast 96.2% | RXF 393 renal 75.1% | SF-268 CNS 74.1% | SF-295 CNS 69.1% | SF-539 CNS 68.6% | UACC-257 melanoma 95.9% | M14 melanoma 56.7%

COc1cc(/C=C/C(=O)c2ccc(O)c(CN3CCN(c4cc5c(cc4F)c(=O)c(C(=O)O)cn5C4CC4)CC3)c2)cc(OC)c1OC
inactive: NCI-H23 lung 42.8% | NCI-H226 lung 76.9% | NCI-H322M lung 30% | HOP-62 NSCLC 72.3% | NCI-H460 lung 34.8% | HOP-92 NSCLC 81.2% | NCI-H522 lung 27.6% | A549/ATCC NSCLC 43.1% | 786-0 renal 49.8% | COLO 205 colon 106% | DU-145 prostate 24.6% | K-562 leukemia 10.6% | MALME-3M melanoma 74.3% | MDA-MB-231 breast 76.7% | RXF 393 renal 28.1% | SF-268 CNS 54.9% | SF-295 CNS 86.5% | SF-539 CNS 49.6% | UACC-257 melanoma 64.5% | M14 melanoma 48.8%

CCC(=O)c1ccc(Cl)s1
inactive: NCI-H23 lung 104% | NCI-H226 lung 103% | NCI-H322M lung 134% | HOP-62 NSCLC 109% | NCI-H460 lung 99% | HOP-92 NSCLC 102% | NCI-H522 lung 93.7% | A549/ATCC NSCLC 98.7% | 786-0 renal 105% | COLO 205 colon 101% | DU-145 prostate 111% | K-562 leukemia 109% | MALME-3M melanoma 115% | MDA-MB-231 breast 106% | RXF 393 renal 115% | SF-268 CNS 94.8% | SF-295 CNS 113% | SF-539 CNS 114% | UACC-257 melanoma 104% | M14 melanoma 103%

NC(=O)c1cc(Br)ccc1NC(=O)/C=C/c1ccccc1
active: NCI-H522 lung -24.9% | COLO 205 colon -4.22% | DU-145 prostate -5.67% | SF-539 CNS 9.78%
inactive: NCI-H23 lung 62% | NCI-H226 lung 66.9% | NCI-H322M lung 76.1% | HOP-62 NSCLC 99% | NCI-H460 lung 17.1% | HOP-92 NSCLC 57% | A549/ATCC NSCLC 33.2% | 786-0 renal 65.7% | K-562 leukemia 15% | MALME-3M melanoma 96.5% | MDA-MB-231 breast 45.3% | RXF 393 renal 39.3% | SF-268 CNS 43.5% | SF-295 CNS 51.3% | UACC-257 melanoma 49.1% | M14 melanoma 28.3%

CC1=C[C@H]2c3c(c(O)c(O)c4oc5c(C)cccc5c(=O)c34)[C@H](c3cc(O)c(O)c4oc5c(C)cccc5c(=O)c34)[C@H]2C(C)(C)C1
inactive: NCI-H322M lung 21.5% | HOP-92 NSCLC 20.9% | A549/ATCC NSCLC 11.9% | COLO 205 colon 16.3% | DU-145 prostate 23.9% | MALME-3M melanoma 18.9% | MDA-MB-231 breast 23.7% | RXF 393 renal 21.5% | UACC-257 melanoma 23.4% | M14 melanoma 13.7%
active: NCI-H23 lung -15.2% | NCI-H226 lung 0.242% | HOP-62 NSCLC 9.87% | NCI-H460 lung -44.3% | NCI-H522 lung 3.27% | 786-0 renal -3.44% | K-562 leukemia 2.97% | SF-268 CNS -1.07% | SF-295 CNS -32.4% | SF-539 CNS -18.5%

CN1CCN(CCCOc2cccc3nc(Nc4ccc(Cl)c(F)c4)ccc23)CC1
active: COLO 205 colon -54.7% | K-562 leukemia -48.6% | MALME-3M melanoma 1.94% | MDA-MB-231 breast -57.6% | UACC-257 melanoma -31% | M14 melanoma -27.7%
inactive: NCI-H23 lung 63.3% | NCI-H226 lung 58.1% | NCI-H322M lung 33.6% | HOP-62 NSCLC 61% | NCI-H460 lung 13.2% | HOP-92 NSCLC 30.8% | NCI-H522 lung 29.8% | A549/ATCC NSCLC 40.1% | 786-0 renal 64.1% | DU-145 prostate 38.8% | RXF 393 renal 54% | SF-268 CNS 44.3% | SF-295 CNS 46% | SF-539 CNS 16.9%

CCN1CCC2(CC1)NC(=O)c1c(c3ccc(Cl)c(Cl)c3n1C)C2C#N (stereo not given)
active: COLO 205 colon -31.4% | MALME-3M melanoma -6.1% | UACC-257 melanoma -5.12% | M14 melanoma -38.5%
inactive: NCI-H23 lung 70% | NCI-H226 lung 72% | NCI-H322M lung 57% | HOP-62 NSCLC 62% | NCI-H460 lung 54.6% | HOP-92 NSCLC 40.5% | NCI-H522 lung 61.5% | A549/ATCC NSCLC 52.1% | 786-0 renal 63.7% | DU-145 prostate 72.7% | K-562 leukemia 23.3% | MDA-MB-231 breast 60.5% | RXF 393 renal 76.6% | SF-268 CNS 51.4% | SF-295 CNS 70.8% | SF-539 CNS 52%

COc1ccc(/C=C/c2nc3ccccc3nc2/C=C/c2ccc(OC)cc2)cc1
inactive: NCI-H23 lung 93.5% | NCI-H226 lung 90.2% | NCI-H322M lung 103% | HOP-62 NSCLC 104% | NCI-H460 lung 100% | HOP-92 NSCLC 92.3% | NCI-H522 lung 94% | A549/ATCC NSCLC 93.9% | 786-0 renal 88.8% | COLO 205 colon 97.4% | DU-145 prostate 105% | K-562 leukemia 101% | MALME-3M melanoma 109% | MDA-MB-231 breast 111% | RXF 393 renal 80.3% | SF-268 CNS 99.5% | SF-295 CNS 102% | SF-539 CNS 89.8% | UACC-257 melanoma 106% | M14 melanoma 93%

NNCCc1ccc(NC(=O)CCCc2ccc(/C=C/C(=O)NO)cc2)cc1
inactive: NCI-H23 lung 64.9% | NCI-H226 lung 36% | NCI-H322M lung 64% | HOP-62 NSCLC 32.8% | NCI-H460 lung 62.8% | HOP-92 NSCLC 28.8% | NCI-H522 lung 16.6% | A549/ATCC NSCLC 76.4% | 786-0 renal 71.3% | COLO 205 colon 71.2% | DU-145 prostate 72.6% | MALME-3M melanoma 39.4% | MDA-MB-231 breast 42.3% | RXF 393 renal 63.6% | SF-268 CNS 45.3% | SF-295 CNS 77.7% | SF-539 CNS 53.3% | UACC-257 melanoma 51.7% | M14 melanoma 61.1%
active: K-562 leukemia 7.74%

O=C(/C=C/c1cc(CN2CCOCC2)c(O)c2ncccc12)c1cc(CN2CCOCC2)c(O)c2ncccc12
inactive: NCI-H23 lung 30.5% | NCI-H226 lung 34.6% | NCI-H322M lung 45.5% | HOP-62 NSCLC 16% | NCI-H522 lung 14.4% | 786-0 renal 24.6% | COLO 205 colon 30.2% | DU-145 prostate 26.9% | K-562 leukemia 10.4% | MALME-3M melanoma 38.9% | MDA-MB-231 breast 30.6% | RXF 393 renal 35.3% | SF-268 CNS 30.2% | SF-295 CNS 14.7% | SF-539 CNS 15% | M14 melanoma 31.3%
active: NCI-H460 lung 9.34% | HOP-92 NSCLC -4.72% | A549/ATCC NSCLC 2.72% | UACC-257 melanoma -6.41%

CCCOc1cc2ccccc2cc1C(=O)Nc1nc(N)c2c(ccc3nccc32)[nH]1
active: NCI-H23 lung -55.1% | NCI-H226 lung -56.6% | NCI-H322M lung -35.1% | HOP-62 NSCLC -68.8% | NCI-H460 lung -75.8% | HOP-92 NSCLC -71.2% | NCI-H522 lung -59.6% | A549/ATCC NSCLC -70.3% | 786-0 renal -71.9% | COLO 205 colon -78.3% | DU-145 prostate -65.8% | K-562 leukemia -28.9% | MALME-3M melanoma -76.1% | MDA-MB-231 breast -67.1% | RXF 393 renal -77.1% | SF-268 CNS -68.6% | SF-295 CNS -76.6% | SF-539 CNS -77.7% | UACC-257 melanoma -77.6% | M14 melanoma -69.8%

C=C(C)[C@@H]1CC[C@]2(C(N)=O)CC[C@]3(C)[C@H](CC[C@@H]4[C@@]5(C)C/C(=C/c6ccco6)C(=O)C(C)(C)[C@@H]5CC[C@]43C)[C@@H]12
inactive: NCI-H23 lung 98% | NCI-H226 lung 95.8% | NCI-H322M lung 98.9% | HOP-62 NSCLC 98.5% | NCI-H460 lung 96% | HOP-92 NSCLC 103% | NCI-H522 lung 78.8% | A549/ATCC NSCLC 86.6% | 786-0 renal 95.3% | COLO 205 colon 113% | DU-145 prostate 92.6% | K-562 leukemia 80.1% | MALME-3M melanoma 87% | MDA-MB-231 breast 94.5% | RXF 393 renal 94.2% | SF-268 CNS 90.9% | SF-295 CNS 90.2% | SF-539 CNS 98.6% | UACC-257 melanoma 97.8% | M14 melanoma 85.1%
